Test results taken from PubChem BioAssay (NCI).
Values joined by “and” are separate entries in the source; they are usually repeats but may differ in a detail not shown here. Equal values may be shown once. Compounds without any hit were thinned out: in the full panel of roughly 83,000, 20% have a hit.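 A percent growth of 40 corresponds to 60% growth inhibition; 0 means no net growth; -100 means all cells died. Active threshold: below 10.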 Active and inactive are the calls of the source.

How the values were obtained:
Assay in all cases: NCI-60 one-dose screen, 48 h (100 = growth as untreated, 0 = no growth, -100 = all killed)
Settings in all cases: 10 µM unless noted
DU-145 prostate = tested on: DU-145 prostate
K-562 leukemia = tested on: K-562 leukemia
MALME-3M melanoma = tested on: MALME-3M melanoma
MDA-MB-231 breast = tested on: MDA-MB-231 breast
RXF 393 renal = tested on: RXF 393 renal
SF-268 CNS = tested on: SF-268 CNS
SF-295 CNS = tested on: SF-295 CNS
SF-539 CNS = tested on: SF-539 CNS
UACC-257 melanoma = tested on: UACC-257 melanoma
M14 melanoma = tested on: M14 melanoma

Measured: growth

c1ccc(NCc2ccc3c(c2)OCO3)cc1
inactive: DU-145 prostate 111% and 108% | K-562 leukemia 105% and 98.7% | MALME-3M melanoma 106% and 119% | MDA-MB-231 breast 100% and 106% | RXF 393 renal 104% and 95.2% | SF-268 CNS 99.1% and 99.4% | SF-295 CNS 105% | SF-539 CNS 102% and 91.4% | UACC-257 melanoma 101% and 97.5% | M14 melanoma 101%

CCOC(=O)Nc1nc2ccccc2[nH]1
inactive: DU-145 prostate 121% and 38.4% | MALME-3M melanoma 101% and 52.5% | MDA-MB-231 breast 110% and 64% | RXF 393 renal 118% and 66.3% | SF-268 CNS 115% and 48.8% | SF-539 CNS 105% and 28.5% | UACC-257 melanoma 93.2% and 58% | M14 melanoma 105% and 22.4%
101% (inactive) and 8.06% (active): SF-295 CNS
103% (inactive) and 7.77% (active): K-562 leukemia

COc1ccc2nc(Cl)cc(C)c2c1
inactive: DU-145 prostate 104% and 101% | K-562 leukemia 104% and 89.5% | MALME-3M melanoma 97.5% and 127% | MDA-MB-231 breast 99.9% and 102% | RXF 393 renal 91.6% and 75.9% | SF-268 CNS 101% and 116% | SF-295 CNS 92.8% and 87.6% | SF-539 CNS 96.5% and 107% | UACC-257 melanoma 100% and 95.9% | M14 melanoma 100% and 109%

Cc1ccc(S(=O)(=O)Nc2ccc3cc([N+](=O)[O-])ccc3c2[N+](=O)[O-])cc1
inactive: DU-145 prostate 90.9% and 106% | K-562 leukemia 81.8% and 29% | MALME-3M melanoma 62.6% and 90.9% | MDA-MB-231 breast 98.8% and 95.1% | RXF 393 renal 93.2% and 102% | SF-268 CNS 81.8% and 94.8% | SF-295 CNS 38.9% and 53.1% | SF-539 CNS 89.8% and 111% | UACC-257 melanoma 82.3% and 97% | M14 melanoma 95.5% and 95%

O=C(CN1CCOCC1)N1CCOCC1
inactive: DU-145 prostate 120% and 117% | K-562 leukemia 102% and 108% | MALME-3M melanoma 90.6% | MDA-MB-231 breast 108% and 98.1% | RXF 393 renal 126% and 119% | SF-268 CNS 108% and 115% | SF-295 CNS 113% and 104% | SF-539 CNS 111% and 101% | UACC-257 melanoma 107% and 106% | M14 melanoma 97.4% and 106%

O=C1c2ccccc2C(=O)N1/N=C/c1ccc2c(c1)OCO2
inactive: DU-145 prostate 116% | K-562 leukemia 99.8% | MALME-3M melanoma 110% | MDA-MB-231 breast 87.2% | RXF 393 renal 107% | SF-268 CNS 103% | SF-295 CNS 129% | SF-539 CNS 101% | UACC-257 melanoma 99.7% | M14 melanoma 99.7%

Nc1nc(SC/C=C/CCl)c2[nH]cnc2n1
inactive: DU-145 prostate 110% | K-562 leukemia 103% and 90.7% | MALME-3M melanoma 114% and 92.3% | MDA-MB-231 breast 112% and 102% | RXF 393 renal 112% and 133% | SF-268 CNS 104% and 107% | SF-295 CNS 97.2% and 112% | SF-539 CNS 114% and 97.5% | UACC-257 melanoma 94.7% and 102% | M14 melanoma 107% and 98.9%

Cn1c(=O)n(-c2ccc(C(C)(C)C#N)cc2)c2c3cc(-c4cnc5ccccc5c4)ccc3ncc21
15.3% (inactive) and 6.2% (active): DU-145 prostate
11.2% (inactive) and 7.46% (active): SF-268 CNS
active: MALME-3M melanoma -14.1% and -14.8% | RXF 393 renal -22.6% and -17.3% | SF-295 CNS -20.4% and -4.51% | SF-539 CNS -30.1% and -17.4% | UACC-257 melanoma -9.78% and -14.4% | M14 melanoma 7.18% and 0.962%
inactive: K-562 leukemia 10.2% and 10.6% | MDA-MB-231 breast 19.3% and 20%

Oc1c(CN2CCCCC2)ccc2cccnc12
inactive: DU-145 prostate 67.9% and 53.7% | K-562 leukemia 28.8% and 30.6% | MALME-3M melanoma 88.1% and 82.5% | MDA-MB-231 breast 53.2% and 46.9% | SF-268 CNS 69.3% and 47.6% | SF-295 CNS 37.1% | SF-539 CNS 74.7% and 57% | UACC-257 melanoma 77.1% and 71.6% | M14 melanoma 20.7% and 32.6%
85.1% (inactive) and 3.68% (active): RXF 393 renal

Cc1ccc(-c2noc(C)n2)cc1
inactive: DU-145 prostate 115% | K-562 leukemia 96.1% | MALME-3M melanoma 108% | MDA-MB-231 breast 111% | RXF 393 renal 94.2% | SF-268 CNS 111% | SF-295 CNS 95.2% | SF-539 CNS 98.7% | UACC-257 melanoma 92.9% | M14 melanoma 110%

Cn1cc(-c2cc3c(Nc4ccc(CC(=O)Nc5cc(C(C)(C)C)on5)cc4)ncnc3[nH]2)cn1
active: DU-145 prostate -15% and -3.89% | K-562 leukemia 4.78% and 3.56% | MALME-3M melanoma -50.5% and -22.7% | MDA-MB-231 breast -6.46% and -3.49% | RXF 393 renal -51.7% and -45.7% | SF-268 CNS -27.7% and -23.3% | SF-295 CNS -0.861% and 7.57% | SF-539 CNS -49.9% and -49% | UACC-257 melanoma -11.9% and -15.9% | M14 melanoma -34.2% and -49.5%

OCCN1CCN(CCCN2c3ccccc3Sc3ccc(Cl)cc32)CC1
inactive: DU-145 prostate 97.3% and 95.7% | K-562 leukemia 13% and 22.7% | MALME-3M melanoma 16.5% and 67.3% | MDA-MB-231 breast 12.2% and 81.6% | RXF 393 renal 56.1% and 55.3% | SF-268 CNS 80.8% and 71.9% | SF-295 CNS 52.4% and 67.9% | SF-539 CNS 80.2% and 83.4%
-76.7% (active) and 50.1% (inactive): M14 melanoma
active: UACC-257 melanoma -43% and -5.63%

Cn1c(=O)c2[nH]c(CCCCCCCCc3nc4ccccc4[nH]3)nc2n(C)c1=O
inactive: DU-145 prostate 91.2% and 82.7% | K-562 leukemia 30.9% | MALME-3M melanoma 71.9% | MDA-MB-231 breast 77% and 60.9% | RXF 393 renal 87.9% and 101% | SF-268 CNS 83.5% and 98.3% | SF-295 CNS 34.8% and 35.9% | SF-539 CNS 78.2% and 74.8% | UACC-257 melanoma 39.7% and 72% | M14 melanoma 80.7% and 80.8%

NC(=O)c1ccccc1OCC(O)CO (stereo not given)
inactive: DU-145 prostate 114% | K-562 leukemia 107% | MALME-3M melanoma 115% | MDA-MB-231 breast 103% | RXF 393 renal 98.9% | SF-268 CNS 105% | SF-295 CNS 83.1% | SF-539 CNS 90.2% | UACC-257 melanoma 97.9% | M14 melanoma 112%

O=C(CCl)c1ccc2c(c1)Nc1ccccc1S2
inactive: DU-145 prostate 104% | K-562 leukemia 29.5% and 30.3% | MALME-3M melanoma 91.5% | MDA-MB-231 breast 97.7% and 89.5% | RXF 393 renal 103% | SF-268 CNS 104% and 98.5% | SF-295 CNS 94.8% and 96.3% | SF-539 CNS 91.7% and 84.5% | UACC-257 melanoma 102% and 96.8% | M14 melanoma 91.6% and 91.5%

CCOC(=O)Nc1ccc2c(c1)/C(=N\NC(N)=S)c1ccccc1-2
8.9% (active) and 12.6% (inactive): RXF 393 renal
inactive: DU-145 prostate 64.1% and 84.3% | K-562 leukemia 33.9% | MALME-3M melanoma 89.4% | MDA-MB-231 breast 32.7% and 47.6% | SF-268 CNS 78.6% and 85.7% | SF-539 CNS 13.8% and 31% | UACC-257 melanoma 41.9% and 91.3% | M14 melanoma 42% and 61.6%
3.9% (active) and 30% (inactive): SF-295 CNS
